From ChEMBL document CHEMBL4513146, “CO-ADD screening of Karazin Kharkiv National University (Ukraine) compounds”
Entries with a potency or affinity are not part of this list.

How the values were obtained:
[1] = system: Klebsiella pneumoniae; settings: Concentration 32 ug.mL-1;; ASSAY_TEST Inhibition of Bacterial Growth; detection method Absorption (OD600); MEDIA CAMHB; plate type 384well; NBS; CORNING #3640; time 18 hr
[2] = system: Candida albicans; settings: Concentration 32 ug.mL-1; ASSAY_TEST Inhibition of Fungal Growth; detection method Absorption (OD530)
[3] = system: Cryptococcus neoformans; settings: Concentration 32 ug.mL-1; ASSAY_TEST Inhibition of Fungal Growth; detection method Resazurin; Absorption (OD600-OD570); plate type 384well; NBS; CORNING #3640

Compound	Inhibition [1]	Inhibition [2]	Inhibition [3]
CC(C)(C)Sc1ccc2nn(CC(=O)Nc3ccccc3Cl)c(=O)n2n1	9.71%	5.29%	-25.66%
Cc1cc(C)c(NC(=O)Cn2nc3c(Sc4cccc(F)c4)nccn3c2=O)c(C)c1	9.01%	0.95%	-7.48%
COc1ccc(N2CCN(C(=O)Cn3nc4c(Sc5cccc(C)c5)nccn4c3=O)CC2)cc1	-3.27%	1.08%	-17.29%
CCC(C)NC(=O)CCn1c(=O)c2ccccc2n2c(=O)n(CC(=O)NCc3cccs3)nc12 (stereo not given)	12.47%	0.11%	-24.13%
O=S(=O)(c1ccc2nncn2c1)N(Cc1cccc(F)c1)c1cc(F)cc(F)c1	12.28%	4.13%	-6.89%
COc1cc(NC(=O)CSc2nnc3c(=O)n(-c4cccc(OC)c4)ccn23)cc(OC)c1	6.06%	3.75%	-8.68%
COc1cccc(-n2ccn3c(SCC(=O)Nc4ccc5c(c4)OCCO5)nnc3c2=O)c1	14.27%	3.13%	-26.1%
O=C(Cn1nc2c(SCc3ccc(Cl)cc3)nccn2c1=O)N1CCN(c2ccccc2)CC1	2.24%	4.87%	-2.91%
CC(C)c1ccc(NC(=O)Cn2nc3c(N4CCCC4)nccn3c2=O)cc1	11.79%	2.06%	-12.68%
CC(C)c1nnc2c(=O)n(CC(=O)Nc3cccc(Cl)c3)c3ccccc3n12	4.29%	3.06%	-36.03%
Cc1ccc(-c2ccc3nn(CC(=O)Nc4ccc(Br)cc4)c(=O)n3n2)cc1C	12.28%	10.19%	-18.48%
Cc1ccc(N(CC(=O)OC(C)(C)C)S(=O)(=O)c2ccc3nnc(C)n3c2)cc1	4.9%	1.78%	-16.68%
O=C(Cn1nc2c(=O)n(-c3ccc(Br)cc3)ccn2c1=O)Nc1ccc(F)cc1F	7.12%	0.41%	-12.15%
COC(=O)c1cccc(NC(=O)Cn2nc3c(Sc4ccc(C)cc4C)nccn3c2=O)c1	13.86%	-2.57%	-30.13%
O=C(Cn1nc2n(Cc3ccc(F)cc3)c(=O)c3ccccc3n2c1=O)Nc1ccc2c(c1)OCO2	8.5%	5.19%	-6.14%
CCCCN(C)c1ccc2nnc(CCc3nc(-c4ccc(OCc5ccccc5)cc4)no3)n2n1	3.94%	9.14%	-39.2%
COc1ccccc1-n1ccn2c(SCC#N)nnc2c1=O	22.72%	4.95%	-18.74%
COc1ccc(C(=O)CSc2nnc3c(=O)n(-c4ccccc4)ccn23)cc1OC	-1.19%	25.44%	-8.66%
Cc1nnc2c(S(=O)(=O)N(Cc3cccc(Cl)c3)c3ccc(F)c(F)c3)cccn12	3.16%	2.06%	-7.4%
O=C(CSc1nnc2c(=O)n(-c3ccc(Br)cc3)ccn12)Nc1ccc(F)cc1	8.05%	10.99%	-11.61%

Compound	Inhibition [1]	Inhibition [2]	Inhibition [3]
Cc1ccc(CN(c2ccccc2)S(=O)(=O)c2ccc3nncn3c2)cc1	-1.94%	-3.84%	-7.34%
CC(C)NC(=O)CSc1nnc2c(=O)n(-c3ccccc3)ccn12	11.98%	2.07%	-5.87%
COc1ccc(C)cc1NC(=O)Cn1nc2ccc(SC(C)(C)C)nn2c1=O	5.72%	3.1%	-12.69%
O=C(CSc1nnc2c(=O)n(-c3ccc(Br)cc3)ccn12)Nc1cccc(F)c1	8.72%	6.18%	-18.67%
Cc1nnc2ccc(S(=O)(=O)N(Cc3ccc(F)cc3)c3cc(F)cc(F)c3)cn12	9.19%	0.51%	-14.68%
Cc1ccc(NC(=O)Cn2nc3ccc(SCc4ccc(Cl)cc4)nn3c2=O)c(C)c1	5.23%	4.69%	-27.61%
CCOC(=O)c1ccc(NC(=O)CSc2nc3ccccc3n3c(C(C)C)nnc23)cc1	8.56%	-0.16%	-11.29%
CCOC(=O)c1ccc(NC(=O)Cn2nc3ccc(Sc4cccc(F)c4)nn3c2=O)cc1	10.14%	3.42%	-9.72%
COc1ccc(CNC(=O)CSc2nnc3c4cc(-c5ccc(C)cc5)nn4ccn23)cc1	9.18%	1.16%	-27.11%
CSc1cccc(NC(=O)Cn2nc3c(Sc4cccc(F)c4)nccn3c2=O)c1	0.95%	3.02%	-2.39%
Cc1cccc(NC(=O)CSc2nnc3ccc(C(=O)Nc4cccc(F)c4)cn23)c1C	-0.74%	4.11%	-4.88%
O=S(=O)(c1cccn2cnnc12)N(Cc1cccc(F)c1)c1cccc(Cl)c1	2.34%	1.27%	-7.2%
COc1cccc(-n2ccn3c(SCC(=O)c4c[nH]c5ccccc45)nnc3c2=O)c1	10.78%	4.57%	-9.55%
CCc1ccccc1NC(=O)CSc1nnc2ccc(C(=O)Nc3cccc(F)c3)cn12	6.52%	8.2%	-4.61%
Cc1cc(C)cc(N(Cc2ccc(F)cc2)S(=O)(=O)c2cccn3cnnc23)c1	7.95%	1.02%	-10.98%
CCOc1ccc(C(=O)CSc2nnc3c(=O)n(-c4ccc(F)cc4)ccn23)cc1	4.99%	1.29%	-6.51%
Cc1ccc(-c2cc3c4nnc(CCC(=O)N5CCN(c6ccccn6)CC5)n4ccn3n2)cc1C	7.34%	0.49%	-12.2%
COc1ccc(-c2cc3c4nn(CC(=O)Nc5cc(Cl)ccc5C)c(=O)n4ccn3n2)cc1	1.98%	1.63%	-6.61%
COc1ccc(NC(=O)Cn2nc3ccc(SC4CCCCC4)nn3c2=O)cc1OC	8.74%	4.98%	-24.6%
CCCc1nnc2c(=O)n(CC(=O)Nc3ccc(NC(C)=O)cc3)c3ccccc3n12	9.56%	-0.49%	-26.74%

Compound	Inhibition [1]	Inhibition [2]	Inhibition [3]
O=C(Cn1nc2c(Oc3ccccc3)nccn2c1=O)Nc1ccc2c(c1)OCO2	4.55%	2.95%	-10%
COc1cccc(Sc2nc3ccccc3n3c(=O)n(CC(=O)Nc4c(C)cc(C)cc4C)nc23)c1	4.89%	-0.39%	-17.68%
Cc1ccc(Oc2nc3ccccc3n3c(=O)n(CC(=O)Nc4ccccc4C(F)(F)F)nc23)cc1	13.52%	1.1%	-22.18%
O=C(Cn1nc2c3cc(-c4ccc(Cl)cc4)nn3ccn2c1=O)Nc1ccc2c(c1)OCCO2	7.68%	-1.89%	-18.54%
COc1ccc(N2CCN(C(=O)Cn3nc4ccc(S(=O)(=O)C(C)(C)C)nn4c3=O)CC2)cc1	18.13%	-0.23%	-28.46%
Cc1ccc(Sc2nccn3c(=O)n(CC(=O)Nc4ccc(F)c(Cl)c4)nc23)c(C)c1	-6.57%	10.6%	-11.17%
O=C(Cn1nc2ccc(SC3CCCCC3)nn2c1=O)Nc1ccc(F)c(F)c1	13.05%	13.65%	-16.79%
O=C(CSc1nnc2c(=O)n(-c3ccccc3)ccn12)Nc1ccc(Br)cc1	9.81%	2.41%	-15.78%
CC(C)(C)S(=O)(=O)c1ccc2nn(CC(=O)Nc3ccc4c(c3)OCO4)c(=O)n2n1	2.44%	1.02%	-2.55%
O=S(=O)(c1ccc2nncn2c1)N(Cc1cc(F)cc(F)c1)c1ccc(F)c(F)c1	12.12%	1.89%	-12.17%
Cc1cc2nn(CC(=O)N3CCCC3)c(=O)n2c(Nc2ccc(C)c(F)c2)n1	9.72%	0.7%	-5.41%
O=c1n(Cc2cc(F)cc(F)c2)nc2ccc(-c3ccccc3)nn12	18.79%	0.55%	-16.53%
COc1ccc(NC(=O)CSc2nnc3c(=O)n(-c4ccccc4)ccn23)cc1OC	12.94%	3.46%	-16.1%
COc1cccc(-c2nc(CSc3nc4ccccc4n4c(C(C)C)nnc34)c(C)o2)c1OC	2.62%	-0.24%	-8.54%
C=Cc1ccc(Cn2nc3c(=O)n(-c4cccc(Cl)c4C)ccn3c2=O)cc1	-0.98%	-0.15%	-8.23%
COc1ccc(NC(=O)Cn2nc3nc(N4CCOCC4)ccn3c2=O)cc1F	8.85%	5.37%	-8.95%
COc1cccc(CN(c2cc(C)cc(C)c2)S(=O)(=O)c2cccn3c(C)nnc23)c1	-4.31%	1.08%	-6.64%
O=C(Cn1nc2ccc(Sc3ccccc3)nn2c1=O)N1CCN(c2ccc(F)cc2)CC1	5.94%	0.64%	-5.51%
Cc1ccc(-c2ccc3nn(Cc4nc(-c5ccc(OC(F)(F)F)cc5)no4)c(=O)n3n2)cc1	-0.72%	49.09%	-8.92%
COc1cccc(Oc2nccn3c(=O)n(CC(=O)Nc4ccc5c(c4)OCO5)nc23)c1	7.21%	1.19%	-8.5%
